Compounds with a hit are over-represented: about 4.8% of the library has one in this group of screens.
S2 tox: reduces viability in counter-screen for ATXN expression inhibitors; Potency, µM (titrated, usually from 56.7 µM), hits mostly cytotoxic; AID 651635; S2 cells (HEK-293 line with an ATXN2-luciferase reporter) viability, CellTiter-Fluor protease fluorescence, 24 h; 0.49% of 400,000 active; note: potency is the fitted concentration of half-maximal effect; nearly all actives have a fitted effect of over 40% in size
USP1 inh: blocks the human USP1/UAF1 deubiquitinase complex | 0.23% of 390,000 active | Potency, µM (titrated, usually from 57.1 µM), for inactives: top-dose activity change, negative = inhibition, actives largely listed as inhibitors | recombinant USP1/UAF1, Ub-Rhodamine cleavage fluorescence; note: potency is the fitted concentration of half-maximal effect; % is set by controls: 0 for no effect and ±100 for the full control effect; nearly all actives have a fitted effect of over 60% in size
Target sequence (O94782 whole entry, looked up): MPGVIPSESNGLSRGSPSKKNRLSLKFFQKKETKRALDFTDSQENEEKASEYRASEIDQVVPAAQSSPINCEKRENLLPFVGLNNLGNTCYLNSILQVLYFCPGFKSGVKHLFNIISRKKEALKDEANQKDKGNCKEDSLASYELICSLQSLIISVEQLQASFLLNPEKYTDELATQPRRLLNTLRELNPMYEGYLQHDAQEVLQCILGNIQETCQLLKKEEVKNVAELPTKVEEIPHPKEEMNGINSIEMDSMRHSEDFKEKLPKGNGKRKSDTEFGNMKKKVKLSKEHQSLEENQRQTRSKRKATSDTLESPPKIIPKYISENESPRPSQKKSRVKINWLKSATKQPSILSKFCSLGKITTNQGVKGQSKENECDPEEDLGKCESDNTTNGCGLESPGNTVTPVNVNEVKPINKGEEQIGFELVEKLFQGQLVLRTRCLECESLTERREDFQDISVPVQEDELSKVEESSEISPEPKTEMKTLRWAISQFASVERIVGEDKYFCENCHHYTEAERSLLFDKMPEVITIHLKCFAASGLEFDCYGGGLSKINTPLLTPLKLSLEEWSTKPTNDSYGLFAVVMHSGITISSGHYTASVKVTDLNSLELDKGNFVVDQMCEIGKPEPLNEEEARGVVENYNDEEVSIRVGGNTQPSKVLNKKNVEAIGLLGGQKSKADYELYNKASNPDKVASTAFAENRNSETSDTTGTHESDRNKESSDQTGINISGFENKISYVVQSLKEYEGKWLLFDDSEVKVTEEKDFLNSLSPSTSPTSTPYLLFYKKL
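High-throughput fluorogenic screen: 1nM USP1/UAF1 complex, Ub-Rho substrate 150nM final, 50mM HEPES pH 7.8 with 0.5mM EDTA, 0.1 mg/ml BSA, 1mM TCEP and 0.01% Tween-20.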
ATXN2 expr inh: reduces ATXN2 reporter expression in HEK-293 cells. HEK-293 ATXN2-luciferase reporter, luminescence, 24 h. Potency, µM (top dose mostly 57 µM), for inactives: top-dose activity change, negative = inhibition, hits mostly inhibitors. 0.72% of 360,000 active. AID 1745845; note: potency is the fitted concentration of half-maximal effect; % is set by controls: 0 for no effect and ±100 for the full control effect; nearly all actives have a fitted effect of over 55% in size
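ATXN2-luciferase reporter cells (luciferase flanked by upstream and downstream ATXN2 gene portions) were treated 24 h at 37 °C with compounds at up to 57 uM. SteadyGlo luminescence gave expression; GF-AFC fluorescence gave viability.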
USP2a inh: inhibitors of human ubiquitin-specific protease USP2a. O75604. USP2 core, Ub-CHOP2 coupled fluorogenic reporter, 485/531. Potency, µM (top dose mostly 38.3 µM), without a hit: at the top dose activity change, negative = inhibition, most hits filed as inhibitors. 0.01% of 330,000 active. AID 463254;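 note: potency is the fitted concentration of half-maximal effect; plate controls were DMSO wells for no effect and full inhibition by NEM control for full effect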
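Deubiquitinase activity read as fluorescence (485/531 nm) after Ub-CHOP2 cleavage activates the enterokinase reporter on its substrate; USP2 core 10nM, Ub-CHOP2 and substrate 25nM each, 30min compound preincubation then 60min RT; data normalized to NEM, curves fitted.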
IL1B secr inh: inflammasome signaling inhibition, IL-1 beta readout; THP-1 LPS/ATP IL-1B secretion, AlphaLISA, 16 h; active compounds read low; activity change, % at 57.5 µM; 4.7% of 360,000 active; in the data active = activity change below about -50%; inconclusive = mostly about -30% to -49%; note: % is set by controls: 0 for no effect and ±100 for the full control effect
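THP-1 cells pretreated 1 hr with compounds (up to 57.5 uM final), then stimulated with LPS (250 ng/mL final) plus ATP (1.25 mM final); secreted IL-1B measured by AlphaLISA after 16 hr, decreased signal indicating inhibition.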
Starred values were filed as active, the others as inactive. Unless noted, calls come from the whole dose curve; as a rule, active = well fitted curve in the direction sought with a large enough effect; inconclusive = small, poorly fitted or top-dose-only effect, or another doubt; inactive = no such curve, though single readings can be large; an effect the other way counts as inactive or inconclusive.

`Cn1c(C(=O)NCCN2CCOCC2)cc2c(=O)n(C)c3ccccc3c21` gave S2 tox inactive, USP1 inh -17%, ATXN2 expr inh 4%, USP2a inh inconclusive and IL1B secr inh -8.
For CC(C)(C)c1ccc(C(=O)N2CCC(=O)N(C(COCc3ccccc3)Cc3ccccc3)CC2)cc1 (stereo not drawn) the results were USP1 inh -36%, ATXN2 expr inh inconclusive, USP2a inh -16% and IL1B secr inh -29.
`C=Cc1ccc(CSc2nc(-c3ccccc3C)nc3c2Cc2c(CO)cnc(C)c2O3)cc1` gave S2 tox inconclusive, USP1 inh -26% and ATXN2 expr inh inconclusive.
`COc1cc(SC)ccc1C(=O)Nc1ccc(C)cc1` gave S2 tox inactive, USP1 inh -22%, ATXN2 expr inh 101%, USP2a inh -5% and IL1B secr inh -57*.
Screening O=C1C=CC(=O)c2c(O)c(N3CCN(CCOCCO)CC3)c(Br)c(O)c21 returned S2 tox 10µM*, USP1 inh 2µM*, ATXN2 expr inh 7.9µM* and IL1B secr inh -117*.
CCCCC(=O)NC1(C(F)(F)F)C(=O)Nc2c1c(=O)[nH]c(=O)n2-c1ccc(C)c(C)c1 (stereo not drawn) was read as S2 tox inactive, USP1 inh -18% and ATXN2 expr inh 4%.
For COc1ccc(NC(=O)Cn2c(=O)n(-c3ccc(OC)cc3)c(=O)c3ccc(C(=O)NCc4ccc(C)cc4)cc32)cc1 the results were S2 tox inactive, USP1 inh -18% and ATXN2 expr inh 1%.
`CC(C)c1nnc2n1N=C(c1ccc(Cl)cc1)CS2` gave S2 tox inactive, USP1 inh -21%, ATXN2 expr inh -41%, USP2a inh 1% and IL1B secr inh -26.
Screening Cc1cccc(S(=O)(=O)NC(=O)C2(C)CCN2C(=O)c2cccc(F)c2)c1 (stereo not drawn) returned S2 tox inactive, ATXN2 expr inh -2% and IL1B secr inh 20.
`CCc1ccccc1NC(=O)c1nn(-c2ccc(C)cc2)c(=O)c2c1c1ccccc1n2C` gave S2 tox inactive, USP1 inh -10% and ATXN2 expr inh 10%.
For Cc1ccc(C)c2c1c1ccccc1n2C the results were S2 tox inactive, USP1 inh -24%, ATXN2 expr inh 4% and USP2a inh 2%.
COC(=O)COc1cccc(NC(=O)c2cccs2)c1 was read as S2 tox inactive, USP1 inh 1%, ATXN2 expr inh -1%, USP2a inh -1% and IL1B secr inh -53*.
Screening CC1CN(C(NC(=O)c2ccccc2)C(Cl)(Cl)Cl)CC(C)O1 (stereo not drawn) returned S2 tox inactive, USP1 inh -3%, USP2a inh 2% and IL1B secr inh -2.
For COc1ccc(C(=O)/C=C/c2ccc(N3CCCCC3)c([N+](=O)[O-])c2)cc1 the results were S2 tox inconclusive, USP1 inh -19%, ATXN2 expr inh -30%, USP2a inh 4% and IL1B secr inh -101*.
`CCOC(=O)c1nnc(-c2ccccc2)nc1Sc1c(Cl)cccc1Cl` gave S2 tox inconclusive, USP1 inh -30%, ATXN2 expr inh inconclusive, USP2a inh 1% and IL1B secr inh -116*.
COC(=O)C1CCN(Cc2ccc3c(c2)CN(C(=O)c2cc(C)nc(C)n2)CCO3)CC1 was read as S2 tox inactive.
`CCOC(=O)c1c(C)[nH]c(C)c1S(=O)(=O)NCCN1CCN(c2cc(Cl)ccc2C)CC1` gave S2 tox inactive, USP1 inh -22%, USP2a inh -1% and IL1B secr inh -51*.
C#CCOCCOCCOCCNc1nc(N2CCOCC2)nc(N2CCN(C(=O)CCCCCCCCCCNC(=O)Cn3cc(CCCCCN)nn3)CC2)n1 was read as S2 tox inactive, USP1 inh -9%, ATXN2 expr inh -4%, USP2a inh 0% and IL1B secr inh -28.
`O=C(O)CCC(=O)N1CCN(S(=O)(=O)c2ccc3ccccc3c2)CC1` gave S2 tox inactive, USP1 inh -4%, ATXN2 expr inh 21%, USP2a inh 0% and IL1B secr inh -2.
Screening O=C(Nc1ccccc1N1CCCC1)c1ccc([N+](=O)[O-])o1 returned S2 tox inconclusive, USP1 inh -10%, ATXN2 expr inh inconclusive, USP2a inh -1% and IL1B secr inh -93*.
CCc1ccc(Nc2ncccc2C#N)cc1 was read as S2 tox inconclusive, USP1 inh -15%, ATXN2 expr inh 33%, USP2a inh 2% and IL1B secr inh -59*.
Screening COC(=O)c1cc(C(=O)OC)cc(-n2c(C)cc(C=O)c2C)c1 returned S2 tox inactive, USP1 inh -13%, ATXN2 expr inh 10%, USP2a inh 0% and IL1B secr inh -66*.
For COc1cc(OC)nc(Nc2nc(C(N)COCc3ccccc3)cs2)n1 (stereo not drawn) the results were S2 tox inactive, ATXN2 expr inh -10% and IL1B secr inh inconclusive.
For Cc1nc(N2CCN(Cc3ccc4c(c3)OCO4)CC2)c2cc(-c3ccccc3)sc2n1 the results were S2 tox inactive, USP1 inh -16%, ATXN2 expr inh -11%, USP2a inh -5% and IL1B secr inh -62*.
`CC1CC(C)CN(CCC(=O)Nc2ccc(Br)cc2)C1` (stereo not drawn) gave S2 tox inactive, USP1 inh -34%, ATXN2 expr inh -26%, USP2a inh 0% and IL1B secr inh -54*.
CCc1[nH]nc2c1C(c1ccc(Br)s1)C(C#N)=C(N)O2 (stereo not drawn) was read as S2 tox inactive, USP1 inh -10%, ATXN2 expr inh 0%, USP2a inh 1% and IL1B secr inh -100*.
`O=C1N/C(=N\N=C\c2cccnc2)SC1Cc1ccc(SC(F)F)cc1` (stereo not drawn) gave S2 tox inconclusive, USP1 inh -15%, ATXN2 expr inh 13µM*, USP2a inh 2% and IL1B secr inh 107.
Screening CCOC(=O)C1(C(N)=O)OC1(c1ccc(Cl)cc1)c1ccccc1Cl (stereo not drawn) returned S2 tox inactive, USP1 inh -23%, ATXN2 expr inh 0% and IL1B secr inh 8.
`CC(C)(CO)NCc1cc(Br)ccc1OCc1ccccc1` gave S2 tox inactive, USP1 inh -27%, ATXN2 expr inh -21%, USP2a inh 2% and IL1B secr inh -66*.
For CCOC(=O)/C=C/C(=O)OCC(=O)Nc1c(Cl)cccc1Cl the results were S2 tox inactive, USP1 inh -17%, ATXN2 expr inh 15%, USP2a inh 5% and IL1B secr inh -54*.
`CCOc1ccc(NC(=O)CSC2=C(C#N)C(c3ccc4c(c3)OCO4)CC(=O)N2)cc1` (stereo not drawn) gave S2 tox inactive, USP1 inh -12%, ATXN2 expr inh -11%, USP2a inh -8% and IL1B secr inh -55*.
